Experimental findings from PubChem BioAssay (EPA / NIEHS) are described below.

More than one record can exist for a structure, and the calls need not agree. The source made the active and inactive calls. The calls were made as follows: active = hit-call score of the fitted dose curve at least 0.9, where 1 is the maximum; inactive = score below 0.9.

A short description of the assay: ATG_Oct_MLP_CIS: Attagene CIS-FACTORIAL HepG2 Assay for human Octamer-Binding Transcription Factor (Oct) (AID 2282993). Conditions: HepG2 Attagene cis-factorial Oct reporter, mRNA; actives raise or lower the signal. Here is the method:
ATG_CIS is a cell-based, multiplexed-readout assay that uses HepG2, a human liver cell line, with measurements taken at 24 hours after chemical dosing in a 24-well plate.ATG_Oct_MLP_CIS is one of 52 assay component(s) measured or calculated from the ATG_CIS assay. It is designed to make measurements of mRNA induction, a form of inducible reporter, as detected with fluorescence intensity signals by Reverse transcription polymerase chain reaction (RT-PCR) and Capillary electrophoresis technology.Data from the assay component ATG_Oct_MLP_CIS was analyzed into 1 assay endpoint. This assay endpoint, ATG_Oct_MLP_CIS, was analyzed with bidirectional fitting relative to DMSO as the negative control and baseline of activity. Using a type of inducible reporter, measures of mRNA for gain or loss-of-signal activity can be used to understand the reporter gene at the transcription factor-level as they relate to the gene POU2F1. Furthermore, this assay endpoint can be referred to as a primary readout, because this assay has produced multiple assay endpoints where this one serves a reporter gene function. To generalize the intended target to other relatable targets, this assay endpoint is annotated to the dna binding intended target family, where the subfamily is POU domain protein.
Human liver HepG2 cells are transiently transfected with multiple reporter transcription units (MRTUs) in 6-well plates using FuGene 6 reagent (Roche; 3 ml FuGene/1 mg DNA). The MRTU constructs are regulated by a cis-regulating element (promoter). […] A major difference between the CIS and TRANS system is that in CIS activities of endogenous TFs are measured, whereas the TRANS assay evaluates changes in activities of exogenous, chimeric NR-Gal4 proteins. […] At the end of 24 hour incubation, total RNA was isolated using TriZol reagent (Invitrogen). The isolated RNA is then reverse-transcribed using oligo(dT) primer and Mo-MLV reverse transcriptase (Invitrogen) with DNAse I (Ambion) treatment for 30 min. The one-tenth of the produced cDNA was amplified by PCR using Taq DNA polymerase (Invitrogen) and two reporter sequence-specific primers. The PCR products were fluorescently labeled by primer extension with 6-arboxyfluorescein (6-FAM) 5'-labeled reporter sequence-specific primer (2 min at 95 C, 20 s at 68 C and 10 min at 72 C) and these products were digested with 5U of HpaI (New England Biolabs) for 2h at 37 C. The fragments were purified using Qiaquick PCR columns (Qiagen), analyzed on an ABI 3130xL genetic analyzer (Applied Biosystems) with peak positions identified by using a set of X-rhodamine (ROX)-labeled MapMarker1000 molecular weight standards (BioVentures). The raw capillary electrophoresis data was processed using Attagraph software (Attagene).
On to `COS(C)(=O)=O`, for which the compound was called inactive.

Consider `C=CN1CCCC1=O`, for which the call was inactive.

In the case of `S=P(N1CC1)(N1CC1)N1CC1`, the AC50 – broadly, the midpoint of the concentration-response curve, whichever way the signal moves – was 170 µM (active) and the outcome was inactive.

For the compound `OC[C@H]1O[C@@](CO)(O[C@H]2O[C@H](CO)[C@@H](O)[C@H](O)[C@H]2O)[C@@H](O)[C@@H]1O`, the result was inactive.

In the case of `CCCCCCOC(=O)CC(CC(=O)OCCCCCC)(OC(=O)CCC)C(=O)OCCCCCC`, the outcome was inactive.

Take `CC[C@H](C)C(=O)O[C@H]1C[C@H](O)C=C2C=C[C@H](C)[C@H](CC[C@@H](O)C[C@@H](O)CC(=O)O)[C@H]21`: the result was inactive.

Consider `CCCCN1C(=O)[C@@H]([C@H](O)C2CCCCC2)NC(=O)C12CCN(Cc1ccc(Oc3ccc(C(=O)O)cc3)cc1)CC2`, for which the compound was classed as inactive.

`c1ccc2ncccc2c1`: the result was inactive.

Consider `O=S(=O)(O)CCC(F)(F)C(F)(F)C(F)(F)C(F)(F)C(F)(F)C(F)(F)F`, for which the outcome was inactive.

Regarding `O=C(N[C@H](CO)[C@H](O)c1ccc([N+](=O)[O-])cc1)C(Cl)Cl`, the call was inactive.

As for `O=S(=O)(O)c1ccc(N=Nc2c(O)ccc3cc(S(=O)(=O)O)ccc23)cc1`, the compound was classed as inactive.

Take `CC(C)CC(C)O` (stereo not given): the result was inactive.

As for `C=CCc1cc(S(=O)(=O)c2ccc(O)c(CC=C)c2)ccc1O`, the compound was classed as inactive.

Regarding `CC1(C)C(=O)N(Cl)C(=O)N1Cl`, the outcome was inactive.

With `O=C(O)c1cccc(C[C@@H]2COc3ccc(OCc4nc5cc(F)ccc5s4)cc3[C@@H]2O)c1`, the AC50 is 159 µM (active).

`FC(F)=C(F)C(F)(F)C(F)(F)C(F)(F)C(F)(F)C(F)(F)C(F)(F)F`: the call was inactive and the AC50 is 267 µM (active).

With `Cn1c(=O)c2[nH]cnc2n(C)c1=O`, the call was inactive.

On to `Cn1cc[nH]c1=S`, for which the compound was called inactive.

`OCCC(F)(F)C(F)(F)C(F)(F)C(F)(F)F`: the compound was called inactive.

As for `CC(C)C(=O)Nc1ccc([N+](=O)[O-])c(C(F)(F)F)c1`, the concentration at half-maximal activity (AC50) is 26.1 µM (active).

Consider `Cc1nccn1-c1ccc(Sc2cccc(C3(C(N)=O)CCOCC3)c2)cc1`, for which the AC50 was 3.22 µM (active).

`COc1cc(C(C)C)c2c(c1)S(=O)(=O)N(COc1cc(=O)n3cccc(OCCN4CCCCC4)c3n1)C2=O`: the AC50 is 4.34 µM (active).

As to `CNC(C)=O`, the outcome was inactive.

In the case of `NC(=O)N(O)[C@@H]1COc2cc(OCc3ccccc3)ccc21`, the compound was classed as inactive.

Regarding `OCC(CO)(CO)CO`, the compound was classed as inactive.

As for `CCCC(CCC)C(=O)O`, the compound was called inactive.

Turning to `C[C@]12C=CC(=O)C=C1CC[C@H]1[C@@H]3C[C@@H](O)[C@](O)(C(=O)CO)[C@@]3(C)C[C@H](O)[C@@]12F`, the call was inactive.

As to `O=C(O)c1ccc2c(c1)nc(C(=O)NC1CCN(C3CC3)CC1)n2Cc1cc(-c2ccc(Cl)s2)on1`, the compound was classed as inactive.

`CCCCCCCC1CCC(=O)O1` (stereo not given): the compound was called inactive.

As for `CCCCCCCCCC`, the result was inactive.

In the case of `CC(C)CCCCCCOC(=O)C1CCCCC1C(=O)OCCCCCCC(C)C` (stereo not given), the result was inactive.

Turning to `CCCCCCCCN(C)C`, the outcome was inactive.

Regarding `FC(F)(F)C(F)(F)C(F)(F)C(F)(F)C(F)(F)C(F)(F)I`, the call was inactive.

Regarding `NC(=O)N1c2ccccc2C=Cc2ccccc21`, the outcome was inactive.

In the case of `CCCCCCCCCCCCCCO`, the result was inactive.

For `O=C(O)c1cccc(C(=O)O)c1`, the compound was called inactive.

Consider `CCn1nc(C)c2c1C(=O)NCC(c1ccc(O)cc1)=N2`, for which the compound was classed as inactive.

As for `O=C(O)[C@H](O)[C@@H](O)C(=O)O`, the compound was classed as inactive.
